Test results: the supplement of paper PMC12669032
Values without a mark were called inactive.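 Rule for the calls: active = AUC reduced over 20% with Padj below 0.05 in at least 2 of 3 replicates; inactive = otherwise.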

system: Parabacteroides distasonis; experiment: growth AUC relative to DMSO control (median of replicates) (fraction); higher = more growth (less inhibition), active = hit call of the paper; conditions: 20 µM; 24 h
In short: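 Hourly OD600 readings over 24 h tracked anaerobic gut bacterial monocultures grown at 37 °C in mGAM from OD600 0.05 with 20 µM compound (1% DMSO). After the minimum OD was set to 0, area under the growth curve was normalised to the plate median of solvent-only wells, or to row and column medians on the industrial chemical plate. Values are medians of three biological replicates grown on separate days.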

Compound | growth AUC
Nc1cccc(O)c1 | 0.993
CCc1cccc(C)c1NC(C)C(=O)O (racemic) | 0.978
CCc1ccc(C(c2ccc(CC)cc2)C(Cl)Cl)cc1 | 0.976
CC(C)N(C(=O)CS(=O)CC(=O)O)c1ccc(F)cc1 (centres undefined) | 1.08
O=[N+]([O-])c1ccc(Oc2c(Cl)cc(Cl)cc2Cl)cc1 | 0.623 (active)
CCOC(=O)c1nc(C(Cl)(Cl)Cl)n(-c2ccc(Cl)cc2Cl)n1 | 0.899
Cc1ccc2c(c1)[C@H](Nc1nc(N)nc(C(C)F)n1)[C@@H](C)C2 (some centres undefined) | 1.09
CCCCCCCC(=O)Oc1c(Br)cc(C#N)cc1Br | 0.975
CCNc1nc(N)[nH]c(=O)n1 | 1.04
CN(C)C(=O)Nc1cc(C(C)(C)C)on1 | 1.01
O=C(NC(=O)c1c(F)cccc1F)Nc1cc(C(F)(F)F)cc(C(F)(F)F)c1Cl | 0.948
COC(=O)CSc1cc(N=c2sc(=O)n3n2CCCC3)c(F)cc1Cl | 0.796
CCN(Cc1c(F)cccc1Cl)c1c([N+](=O)[O-])cc(C(F)(F)F)cc1[N+](=O)[O-] | 0.934
CCNC(=O)[C@@H](C)OC(=O)Nc1ccccc1 | 1.08
CON=C(Cc1cccnc1)c1ccc(Cl)cc1Cl | 1.04
COC(=O)Nc1ccc(Cl)c(Cl)c1 | 0.986
CC[N+](CC)(CC(=O)Nc1c(C)cccc1C)Cc1ccccc1.O=C([O-])c1ccccc1 | 1.06
CC(C)(C)[C@@H](O)[C@@H](Cc1ccc(Cl)cc1)n1cncn1 (mixture of isomers) | 0.983
COCC(=O)N(c1c(C)cccc1C)C(C)C(=O)O (centres undefined) | 1.01
COC(=O)c1ccccc1S(=O)(=O)NC(=O)n1nc(OCC(C)O)n(C)c1=O (centres undefined) | 1.03

Compound | growth AUC
CCOC(=O)Cc1[nH]nc2ccc(Cl)cc12 | 0.983
CCCCCCCC/C=C\CCCCCCCC(N)=O | 0.96
COC1CCC2(CC1)NC(=O)C(c1cc(C)ccc1C)=C2OC1OC(CO)C(O)C(O)C1O (centres undefined) | 1.01
COC(=O)c1ccc(C(F)(F)F)nc1S(=O)(=O)[N-]C(=O)Nc1nc(OC)cc(OC)n1.[Na+] | 1
COC1CCC2(CC1)NC(=O)C(c1cc(C)ccc1C)=C2O (centres undefined) | 1.01
O=C(Nc1ccc(O)cc1-c1ccc(Cl)cc1)c1cccnc1Cl | 1.01
Cc1nn(C)c(F)c1C(=O)Nc1ccccc1C(C)CC(C)C (centres undefined) | 0.96
O=C(NCc1ncc(C(F)(F)F)cc1Cl)c1c(Cl)cccc1Cl | 0.971
CC1COc2ccccc2N1C(=O)C(Cl)Cl (centres undefined) | 0.931
CCc1cccc(C)c1NC(=O)C(=O)O | 0.982
Cc1[nH]oc(=O)c1N=Nc1ccccc1Cl | 0.987
COc1ccccc1C(=O)NS(=O)(=O)c1ccc(C(=O)NC2CC2)cc1 | 1.03
O=C(O)c1ccc(Cl)cc1Cl | 0.984
CCCCCCCC/C=C\CCCCCCCCCCCCC | 1.01
COC(=O)COc1ccc(Cl)cc1C | 1.01
CC(C)OC(=O)N[C@H](C(=O)N[C@H](C)c1nc2ccc(F)cc2s1)C(C)C | 0.847
CCNc1nc(N)nc(Cl)n1 | 1.02
Cc1nn(C)c(OCC(=O)c2ccccc2)c1C(=O)c1ccc(Cl)cc1Cl | 0.674 (active)
Cc1cc(C)c(C2=C(O)C3(CCCC3)OC2=O)c(C)c1 | 0.622 (active)
